A selection: hits, their analogues and other compounds. The true share with any hit is near 3.2%.
TRb SRC2 PPI: disrupts binding of human TR beta to SRC2 | AID 1469 | TRbeta-SRC2 peptide binding, fluorescence polarization; receptor liganded with 1 µM T3 | Potency, µM (series often up to 106 µM), for the others: top-dose activity change, negative = inhibition, actives largely listed as inhibitors | 0.065% of 280,000 active;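 further: plate controls were bound peptide for no effect and peptide without receptor for full effect; nearly all actives have a fitted effect of over 50% in size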
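Compounds were added to 0.6 uM TRb ligand-binding domain and 20 nM Texas Red-labeled SRC2 peptide in Tris buffer containing 1 uM T3, incubated 5 hr at ambient temperature, then read by fluorescence polarization.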
TR SRC2 fluor cs: Texas Red fluorescence interference in TRb-SRC2 counter-screen; TRb/SRC2 Texas Red total fluorescence interference; Potency, µM (series often up to 106 µM), for the others: at the highest dose fluorescence change, negative = quenching; 0.29% of 280,000 active; AID 1479; active means well fitted curve in either direction with a large enough effect; inconclusive means small, poorly fitted or top-dose-only effect
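Human TRb ligand-binding domain at 0.6 uM with 20 nM Texas Red SRC2 peptide in Tris buffer containing 1 uM T3 and 5% DMSO, incubated with compound 5 h at ambient temperature. Total fluorescence (555/632 nm) calculated as parallel + 2 × perpendicular.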
Tau fibril ThT: blocks human tau fibril formation measured by thioflavin T | recombinant tau K18 P301L, heparin-induced fibrillization, ThT fluorescence | P10636 | Potency, µM (series often up to 57.4 µM), for inactives: at the top dose activity, negative = inhibition, usual class: inhibitors | 2.1% of 270,000 active; further: nearly all actives have a fitted effect of over 55% in size
Target sequence (P10636 561-689 P618L limits assumed): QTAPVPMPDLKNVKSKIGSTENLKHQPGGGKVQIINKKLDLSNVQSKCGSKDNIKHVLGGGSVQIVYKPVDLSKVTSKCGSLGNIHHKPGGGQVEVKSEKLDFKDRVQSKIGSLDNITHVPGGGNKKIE
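Fibril formation assay: tau K18 P301L at 15 uM with trace Alexa 594 label, heparin inducer 20 uM, pH 7 sodium acetate buffer, 37 C for 6 hr; endpoint ThT signal.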
Tau fluor cs: counter-screen for tau fibril formation inhibitors; AID 1463; 0.93% of 280,000 active; tau K18 P301L Alexa594 fluorescence, heparin fibrillization; Potency, µM (doses to about 57.7 µM), without a hit: at the highest dose activity change, negative = decrease; further: nearly all actives have a fitted effect of over 55% in size
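Human tau K18 P301L (15 uM unlabeled, 0.24 uM Alexa 594-labeled) in 100 mM sodium acetate pH 7 with 20 uM heparin, 6 hr at 37 C. ThT 30 uM added, 1 hr ambient; Alexa 594 FP and total fluorescence read at 555/632 nm.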
RGS12 GoLoco inh: blocks human Gai1 binding to RGS12 GoLoco peptide, red readout; P63096; Gai1:RGS12 GoLoco peptide FP, rhodamine, 10 min; Potency, µM (top dose mostly 61.6 µM), for the others: at the highest dose activity, negative = inhibition, hits mostly inhibitors; 0.44% of 230,000 active; active means well fitted inhibition curve with a large enough effect, not every such curve was filed as active; inactive means no such curve, though single readings can be large or run the other way; further: nearly all actives have a fitted effect of over 30% in size
Target sequence (P63096 whole entry, looked up): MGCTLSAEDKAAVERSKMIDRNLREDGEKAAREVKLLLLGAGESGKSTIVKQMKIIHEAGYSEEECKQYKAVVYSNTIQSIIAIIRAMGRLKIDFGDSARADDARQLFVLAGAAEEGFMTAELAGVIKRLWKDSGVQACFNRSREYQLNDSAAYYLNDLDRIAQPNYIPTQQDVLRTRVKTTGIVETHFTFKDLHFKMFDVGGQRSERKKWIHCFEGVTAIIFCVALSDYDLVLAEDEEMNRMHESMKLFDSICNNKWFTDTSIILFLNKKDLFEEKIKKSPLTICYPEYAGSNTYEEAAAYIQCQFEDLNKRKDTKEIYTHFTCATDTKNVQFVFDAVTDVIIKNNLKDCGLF
Tau fibril FP: inhibitors of human tau fibril formation; K18 P301L tau heparin fibrillization, Alexa594 FP, 6 h; Potency, µM (titrated, usually from 57.7 µM), for inactives: at the top dose activity, negative = inhibition, usual class: inhibitors; 0.39% of 280,000 active; further: nearly all actives have a fitted effect of over 55% in size
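Steps: dispense K18 P301L tau (15 uM plus 0.24 uM Alexa 594 tracer, final) in pH 7 sodium acetate; add compound; add heparin (20 uM final); incubate 6 hr, 37 C; add ThT (30 uM final); after 1 hr ambient, read FP.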
Numbers without * were called inactive; ? = inconclusive; . = not tested or not shown; ! = repeats disagree; [ ] = remark or other dose. Unless noted, the call rests on the fitted dose curve; in most records, active means well fitted curve in the direction sought with a large enough effect; inconclusive means small, poorly fitted or top-dose-only effect, or another doubt; inactive means no such curve, though single readings can be large; an effect the other way counts as inactive or inconclusive. Unless noted, on the % scale 0 is the no-effect control and ±100 the full control effect; potency means the concentration at half of the fitted maximal effect.

SMILES	TRb SRC2 PPI	TR SRC2 fluor cs	Tau fibril ThT	Tau fluor cs	RGS12 GoLoco inh	Tau fibril FP
O=C(c1cc(C(F)(F)F)cc(C(F)(F)F)c1)N1CCC2(CC1)CN(Cc1ccccc1)C2	.	.	.	.	1%	.
CCOC(=O)Cc1csc(NC(=O)c2sc3nc4ccc(C)cc4cc3c2N)n1	-3%	-4%	3.2µM*	-16%	12%	9%
COc1ccc(-c2[nH]c(-c3ccc(O)cc3)nc2-c2ccccc2)cc1	-8%	-4%	?	22µM*[quencher]	.	7%
O=C(Nc1ccc(O)cc1)/C(=C\c1ccncc1)NC(=O)c1ccccc1	-7%	-1%	14%	11%	-9%	10%
COc1ccc(Cl)cc1Nc1nc(-c2sc(NC(=O)c3ccco3)nc2C)cs1	12%	-1%	?	?	43%	16%
O=C(N/N=C/c1c[nH]c2ccccc12)c1cccc([N+](=O)[O-])c1	-2%	-9%	?	?	8%	?
CCOC(=O)CN1C(=O)Nc2ccc(Br)cc2C1c1ccccc1 (configuration not stated)	-6%	-2%	-14%	-14%	-18%	0%
COc1ccc(Nc2nc(N)nc(CSc3nc4cc(OC)ccc4s3)n2)cc1	9%	-13%	?	14µM*[quencher]	.	-2%
COc1cc2ncc(-c3ccccc3)nc2cc1OC	1%	-2%	?	-12%	6%	1%
O=C(O)c1cc2c(cc1S(=O)(=O)O)[C@H]1[C@@H](C3[C@H]2[C@@]2(Cl)C(Cl)=C(Cl)C3(Cl)C2(Cl)Cl)[C@]2(Cl)C(Cl)=C(Cl)C1(Cl)C2(Cl)Cl (some centres not stated)	.	.	.	.	-21%[14.2 µM]	.
CCCCCCCC/C=C\CCCCCCCC(N)=O	-1%	2%	-16%	-10%	22µM*!	0%
CN(C)c1ccc(/C=C/C(=O)c2c(O)c3ccccc3oc2=O)cc1	20%	9%	.	0.71µM*[fluorescent]	-121%	?
COC(=O)c1ccc(NS(=O)(=O)c2ccc3[nH]c4c(c3c2)CCCCC4)cc1	-7%	?	-1%	4µM*[quencher]	.	?
Cc1ccc(-n2ncc3c(Nc4ccc5c(c4)OCCO5)ncnc32)cc1C	7%	-2%	?	?	.	?
O=C(NCCc1nc2ccccc2[nH]1)c1cccc(Br)c1	4%	-2%	-5%	-8%	24%	4%
Cc1nc(N)sc1-c1csc(NCc2ccccc2)n1	2%	0%	20µM*	?	160%	?
COc1cc(N(C)C)cc(CN(C)CCc2ccc([N+](=O)[O-])cc2)c1O	?	-16%	.	.	.	.
CCCCCNC(=O)c1c[nH]c2ccc(S(=O)(=O)N3CCC(C)CC3)cc2c1=O	5%	0%	12%	?	.	7.9µM*
CCNc1ccc(Br)cc(C(=O)/C=C/c2ccc(Cl)cc2Cl)c1=O	-3%	-2%	16µM*	-29%	102%	-15%
O=C(/C=C/c1ccccc1Cl)c1ccccc(=O)c1O	-3%	-1%	14µM*	-25%	17%	?
COc1ccc(-c2csc(Nc3ncccc3C)n2)cc1	-18%	-2%	-7%	-2%	1%	-4%
CC1CCCN(C(=S)Nc2ccc(Nc3ccccc3)cc2)C1 (configuration not stated)	-3%	-6%	?	13µM*[quencher]	6%	?
COc1ccc(-c2cnnc(N/N=C/c3ccc(O)cc3)n2)cc1	2%	-6%	?	?	8%	1%
COc1ccc(C2=NNC(=Nc3cc(S(=O)(=O)N(C)C)ccc3C)SC2)c(OC)c1	-2%	-5%	?	-16%	3%	-17%
C[C@H]1Cc2c(COc3ccccc3)nc3c(c2CO1)CN(C(=O)Cc1cccs1)CC3	1%[11.2 µM]	-5%[11.2 µM]	-6%[11.5 µM]	-11%[11.6 µM]	11%[14.2 µM]	-5%[11.6 µM]
O=C1NC(c2ccccn2)Nc2sc3c(c21)CCC3 (configuration not stated)	-5%	1%	20µM*	-26%	2%	?
O=C(NCc1ccco1)c1cccc(Nc2nc3ccc(Br)cc3[nH]2)c1	14%	-1%	28µM*	10µM*[quencher]	7%	?
CC(C)COC(=O)c1ccc2c(c1O)C(=O)c1ccccc1C2=O	-9%	-3%	13µM*	?	-5%	10%
NCCC[C@@H](CC(=O)N[C@@H]1CCCC[C@H]1C(=O)N[C@H](CC(=O)N[C@@H](CCC(=O)O)CC(=O)O)Cc1c[nH]c2ccccc12)NC(=O)C[C@H](Cc1ccccc1)NC(=O)[C@@H]1CCCC[C@H]1N	5%	0%	-15%	-10%	6%	10%
CCC[n+]1c(C)sc2c(OC)ccc(OC)c21	-5%	-6%	35µM*	-20%	5%	32µM*

Source: PubChem BioAssay (National Center for Advancing Translational Sciences (NCATS))
